# Compound activity deposited in PubChem by National Center for Advancing Translational Sciences (NCATS).
# In the library only some 21% were active in any assay of this set; here they are far more common.
# Shiga toxin inh = A qHTS for Small Molecule Inhibitors of Shiga Toxin; Vero cells, Shiga toxin protein synthesis inhibition reporter; inhibition, % at 38.7 µM; 290,000 compounds, 9.2% hits; AID 2315, 2010; in the data active means inhibition mostly above about 28%, no sharp cut-off; inactive means mostly below about 43%; further: 0% is about no effect
# Pf growth 96h = Primary qHTS for delayed death inhibitors of the malarial parasite plastid, 96 hour incubation; Potency, µM (top dose mostly 28.7 µM), without a hit: at the highest dose activity change, negative = inhibition, actives largely listed as inhibitors; AID 504834, 2011; P. falciparum luciferase reporter growth, 96 h; 320,000 compounds, 6.9% hits; active means well fitted inhibition curve with a large enough effect; inconclusive means small, poorly fitted or top-dose-only effect, or another doubt; inactive means no such curve, though single readings can be large or run the other way; further: potency means the concentration at half of the fitted maximal effect; on the % scale 0 is the no-effect control and ±100 the full control effect
#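 Erythrocytes infected with luciferase-expressing P. falciparum were dispensed at 2% hematocrit and 0.05% parasitemia (final), then incubated with compounds 96 hours at 37 C in 5% CO2. Luminescence after detection reagent addition reported growth.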
# Cycloheximide cs = Cycloheximide Counterscreen for Small Molecule Inhibitors of Shiga Toxin | AID 2314, 2010 | 300,000 compounds, 12% hits | cell reporter, cycloheximide protein synthesis inhibition counterscreen | max response, %; in the data active means max response mostly above about 13%, no sharp cut-off; inactive means mostly below about 14%; further: read at 38.3 µM for the half of the compounds with a filed dose; 0% is about no effect
# SARS PLpro yeast = qHTS of Yeast-based Assay for SARS-CoV PLP. S. cerevisiae expressing SARS-CoV PLpro, growth rescue. Potency, µM (top dose mostly 32.9 µM), for inactives: at the highest dose activity, positive = growth rescue, actives largely listed as activators. 330,000 compounds, 0.19% hits; further: potency means the concentration at half of the fitted maximal effect; 0% is about no effect; nearly all actives have a fitted effect of over 55% in size
# Pf growth 48h = Primary qHTS for delayed death inhibitors of the malarial parasite plastid, 48 hour incubation; P. falciparum luciferase growth in erythrocytes, 48 h; Potency, µM (doses to about 28.7 µM), without a hit: at the top dose activity change, negative = inhibition, usual class: inhibitors; 310,000 compounds, 5.9% hits; AID 504832, 2011; active means well fitted inhibition curve with a large enough effect; inconclusive means small, poorly fitted or top-dose-only effect, or another doubt; inactive means no such curve, though single readings can be large or run the other way; further: potency means the concentration at half of the fitted maximal effect; on the % scale 0 is the no-effect control and ±100 the full control effect
#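 Compounds are pin-transferred into medium, infected erythrocytes (2% hematocrit, 0.1% parasitemia final) are added, and plates sit one parasite generation at 37 C in 5% CO2. Detection reagent is then added and luminescence measured.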
# NS1 function inh = qHTS Assay for Inhibitors of Influenza NS1 Protein Function; Potency, µM (highest dose often 46.1 µM), without a hit: at the top dose activity, positive = more growth; 270,000 compounds, 0.4% hits; AID 2326, 2010; further: potency means the concentration at half of the fitted maximal effect; actives are rising curves; nearly all actives have a fitted effect of over 50% in size
#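 Read-out: OD600 growth recovery of NS1-expressing budding yeast. Cells grown overnight at 30C in -URA glucose medium, washed, resuspended and diluted 1:100 in 2% galactose assay medium, pH 6.0. Same strain lacking NS1 served as positive control.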
# Numbers without * were called inactive; ? = inconclusive; . = no result given; + = active, no number; [ ] = dose if it differs, or a comment. Unless noted, the call rests on the fitted dose curve.
SMILES,Shiga toxin inh,Pf growth 96h,Cycloheximide cs,SARS PLpro yeast,Pf growth 48h,NS1 function inh
Cc1ccc(Oc2ccc(C(=O)NCc3ccncc3)cc2)cc1,-5.3,?,-0.7,2.5%,?,.
COc1ccccc1C(=O)NCC(c1cccs1)N1CCc2ccccc21 (centres undefined),.,3.7µM*,.,0.5%,11.7µM*,.
C/C(=N\NC(=O)c1cc(Br)ccc1O)c1cccs1,125.9*,-1.7%,37.1*,-4.0%,177.1%,.
COc1ccccc1N1CCN(C(=O)c2cc3c(=O)n4cccc(C)c4nc3s2)CC1,-22.6,?,-0.2,9.2%,0.0%,-4.4%
CN(C)S(=O)(=O)c1ccc2[nH]cc(/C=C/c3nc4ccccc4c(=O)n3-c3ccccc3)c2c1,-13.5,?,5.8,1.6%,9.28µM*,2.7%
CCc1ccc(OCC(=O)Nc2cccc3c2CCCC3)cc1,-8.6,34.0%,-1.1,29.4%,-2.3%,-15.6%
CCC1=C(OC(=O)N(CC)CC)N2C(=O)OC(=NCC(=O)OC)[C@]2(C)[C@H]2C1=CC[C@H]1C(=O)N(C)C(=O)[C@H]12,-7.9,54.2%,-6.4,0.8%,30.9%,-0.1%
Cc1noc(NS(=O)(=O)c2ccc(NC(=O)c3nn(-c4ccccc4)ccc3=O)cc2)c1C,-3.8,?,-2.3,3.1%,4.7%,-23.3%
COc1ccc2oc(=O)c(C(=O)Nc3cccc(C)c3)cc2c1,49.1*,0.0%,43.5*,0.6%,41.3%,3.2%
Cc1oc2c(c1C(=O)NCCO)CCCC2,-13.4,0.0131µM*,-5.8,7.2%,.,6.8%
O=S(=O)(NCCc1ccc(F)cc1)c1ccc(F)cc1Br,.,.,.,-17.4%,.,.
CCOc1ccccc1NC(=O)CSc1nnc2c(CC)c(C)nc(N)n12,6.8,.,-1.5,-5.0%,-2.5%,3.0%
COc1cccc(C(C(=O)NC2CCCC2)N(C(=O)c2ccco2)c2ccc(NC(C)=O)cc2)c1OC (centres undefined),9.8,48.9%,-4.7,0.3%,1.04µM*,-2.4%
COc1ccc2nc(SCC(=O)N(C)C3CCCCC3)[nH]c2c1,.,?,.,-1.3%,?,.
COc1ccccc1NC(=O)Cc1c(F)cccc1Cl,-10.6,?,-7.3,24.1%,?,1.0%
CCOC(=O)c1ccc(NC(=O)c2nc[nH]c2C(=O)N2CCN(C(=O)OC(C)(C)C)CC2)cc1,-0.9,?,0.7,1.9%,13.1µM*,-2.4%
Cn1c(C(=O)NCCCN2CCOCC2)cc2c(=O)n(C)c3ccccc3c21,-4.0,-94.0%,-4.1,8.2%,.,?
CCc1ccc(N/C(=N/c2nc(C)cc(C)n2)NC(C)=O)cc1,-1.6,?,7.2,-4.5%,.,0.8%
O=C(CSc1ncn[nH]1)N1N=C2/C(=C/c3ccco3)CCCC2C1c1ccco1 (centres undefined),-5.7,.,-1.1,-11.1%,11.7µM*,2.1%
COc1cc(CC(=O)NCC2CCCCC2)cc(OC)c1OC,1.4,-4.0%,0.7,0.4%,12.8%,-0.2%
CCOC(=O)C1=C(C)NC2=C(C(=O)CC(c3ccc(OC)c(OC)c3)C2)C1c1ccc(C)o1 (centres undefined),-17.2,?,-1.1,-5.7%,1.17µM*,3.5%
O=C(CCC(=O)N1CCCCCC1)NCc1ccc(F)cc1,0.3,-23.6%,1.5,-0.8%,0.0%,16.8%
Cc1cccc(OC(C)C(=O)Nc2cc(S(=O)(=O)N3CCCCC3)ccc2C)c1 (centres undefined),.,?,.,-4.8%,9.28µM*,.
CC(=O)N1CCN(S(=O)(=O)c2cccc(C(=O)Nc3ccc4c(c3)OCO4)c2)CC1,31.6,?,14.6,-0.4%,-19.6%,.
O=c1[nH]c(SCc2ccccc2F)nc2ccccc12,3.3,-29.9%,1.6,0.5%,24.8%,2.0%
SMILES,Shiga toxin inh,Pf growth 96h,Cycloheximide cs,SARS PLpro yeast,Pf growth 48h,NS1 function inh
C=CCn1c(C)cc(C(=O)CSc2nnc(NC(C)C)s2)c1C,3.9,4.65µM*,7.6,-18.3%,?,5.4%
Cc1c(C(=O)OCC(=O)Nc2ccc3c(c2)OCO3)cccc1[N+](=O)[O-],10.5,12.7%,15.0,-20.9%,12.2%,-20.6%
COc1ccccc1CN(Cc1cc2cc(C)ccc2[nH]c1=O)Cc1nnnn1CC1CCCO1 (centres undefined),41.4,10.4µM*,18.0,-2.3%,7.38µM*,-65.4%
COCC1CCN(C(=O)c2oc3c(F)cccc3c2C)C1 (centres undefined),32.7*,?,22.9*,-5.3%,?,-13.1%
Cc1[nH]n(-c2ccccc2)c(=O)c1C=NCC1CCCO1 (centres undefined),49.2*,-8.5%,22.5*,-1.3%,20.8%,4.5%
Cc1cccc(-n2c(/C=C/c3ccc([N+](=O)[O-])o3)nc3ccccc3c2=O)c1,-3.9,69.9%,4.8,-100.2%,?,-5.4%
Cc1ccc(-c2cnco2)cc1,-4.1,14.0%,7.9,0.5%,35.6%,-1.3%
O=C(Oc1cccc(NC(=O)c2cccs2)c1)c1cccc(S(=O)(=O)N2CCCC2)c1,38.2,?,13.6*,-14.0%,62.4%,?
C/C(=N\NC(=O)CNC(=O)C1COc2ccccc2O1)c1ccco1 (centres undefined),-8.4,13.2%,-2.7,-0.1%,4.3%[0.00184 µM],3.5%
O=C(OC(C(=O)NCc1ccco1)C(OC(=O)c1ccccc1)C(=O)NCc1ccco1)c1ccccc1 (centres undefined),66.1*,6.2%,16.6*,19.0%,10.4%,19.4%
C=CCOc1ccc(/C=N/NC(=O)c2c(C)nc3ccc(Cl)cn23)cc1,-3.1,0.0%,-1.4,-0.9%,?,27.5%
OCCOCCN1CCN(C(=S)Nc2ccccc2)CC1,-10.9,26.5%,-2.1,0.1%,8.0%,2.7%
NC1=NC(c2ccccc2)N=C(Nc2ccccc2)N1 (centres undefined),19.8,2.94µM*,14.1*,-1.0%,4.65µM*,-20.4%
Nc1ncnc2c1ncn2[C@@H]1O[C@H](CNS(=O)(=O)c2cc3ccccc3s2)[C@@H](O)[C@H]1O,.,.,.,17.9%,.,.
O=S(=O)(O)c1ccc(N=Nc2ccccc2)cc1,3.1,-11.3%,0.4,3.5%,53.6%,3.5%
CCCCn1c(=O)c2[nH]c(C34CC5CC(CC3C5)C4)nc2n(CCCO)c1=O,-8.3,.,1.4,.,.,.
Cc1ccc(-n2ncc3c2CC(C)(C)CC3NC(=O)CCc2ccc(=O)[nH]n2)cc1 (centres undefined),11.7,13.1µM*,5.6,3.9%,4.9%,-1.2%
O=C(CCC1CCCN(Cc2cccc(Cl)c2)C1)NCc1ccccc1F (centres undefined),-7.9,-12.9%,0.5,0.5%,-20.2%,-3.1%
CC(C)Oc1ccc(S(=O)(=O)N2CCOCC2)cc1NC(=O)C(C)Oc1ccc(F)cc1 (centres undefined),.,?,.,-2.2%,13.1µM*,.
CCCC(=O)OCC(=O)Nc1ccc(N=Nc2ccccc2)cc1,83.5*,415.1%,62.2*,-61.3%,245.7%,-20.5%
O=C(Nc1ccc2c(c1)OCO2)c1cccc(S(=O)(=O)N2CCCC2)c1,40.8*,.,23.7*,-8.9%,15.1%,-9.2%
Cc1ccc(C)c2[nH]c(=O)c(CN(CCN3CCCC3)C(=O)Nc3ccc(F)cc3)cc12,-3.4,?,-3.7,-0.4%,4.15µM*,6.5%
